# Source: PubChem BioAssay AID1347426 (Functional Genomics Laboratory (NCATS/FGL), 2020)
# The whole screen tested about 31,000 sequences, of which about 1,400 (4.5%) were called active.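 How the source made its calls: active means median seed-adjusted z-score above 1 or below -1; inactive means the rest.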 The sample as a whole holds a higher share of actives than the screen did.
# Assay: Novel Modifiers of Survival Motor Neuron (SMN) Protein: Gene Identification via Genome-wide siRNA Screen;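 further: luminescence tracks full-length SMN protein made from the SMN2 reporter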
# Details: HEK293T SMN2-luciferase reporter, siRNA knockdown, 72 h; actives lie on both sides
# How it was run: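 Steps: spot 1 pmol siRNA, add Lipofectamine RNAiMax in serum-free DMEM, seed HEK293T SMN2–luciferase reporter cells; incubate 72 h at 37 °C; add ONE-Glo; normalize luminescence to control siRNA, log10, MAD. Candidates: |MAD| > 1.0.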
row,Sequence,median seed-adjusted z-score
1,GCAAGCUGCUGAUCGAGUUTT against KAT5,0.32 (inactive)
2,GAUAGAAGCAUGGAAUUGATT against MRS2,1.38 (active)
3,UGGUGAAAAUUACAUCUGATT against CIP29,-1.18 (active)
4,AUGGUUACCUGUUCACCUATT against SLC7A10,-0.732 (inactive)
5,GGUUUGGAAUGUUCGAGUUTT against SLC25A1,0.252 (inactive)
6,AGCACGAAGGCAAACCCUATT against CRIP1,-0.622 (inactive)
7,GAUCCAGAAGGGUAGUUAUTT against SERPINB2,-0.0739 (inactive)
8,GGAGCCUAUCAUAACCUUATT against ZNF484,0.2 (inactive)
9,GAGCUACAUUACUAAGUCATT against ZNF223,0.367 (inactive)
10,GGAUCGGGUGUAUCAACAATT against SRP54,0.203 (inactive)
11,GGAUAUCAAUUAUUACGCUTT against LIFR,0.031 (inactive)
12,CCAGGAGAAAUAUAAGUCATT against ZNF627,0.204 (inactive)
13,CGAGACUACUAAAGAAACATT against DDX18,0.241 (inactive)
14,AAUUGAGGAAUACAAAAGATT against PAX3,0.0223 (inactive)
15,GUGUGAUUCUUGGAGCAAATT against PLD2,-0.743 (inactive)
16,AGGGAACAAGUUUACCAAATT against GTF2IRD1,-0.282 (inactive)
17,CAAACGUGGACUGUCCAAATT against CA4,0.0549 (inactive)
18,UGAGCAGUGAGAACCCAUATT against PEAR1,0.071 (inactive)
19,GGAUUAAAGUGUGAAGACUTT against PRKCD,-0.236 (inactive)
20,GCAUCAACAAUAUCCGGGATT against FARSA,-0.158 (inactive)
21,CCUUCAGUCUUAACUCCAATT against ZKSCAN1,0.229 (inactive)
22,GCCUUGAUGCUGAUCAUCATT against MEP1B,1.46 (active)
23,CAAGGAGCAGGGAUAUGAATT against ADAP2,-1.1 (active)

row,Sequence,median seed-adjusted z-score
1,GGCUUUGCUUAAGUUCAAATT against LPCAT4,0.338 (inactive)
2,CAAUAUUCCGUACAUAGAATT against MRAS,0.032 (inactive)
3,GACUGUCGCUGGUUGGAGATT against ACPT,-0.114 (inactive)
4,CCUCCAACGUAUCAUGAGATT against CYP7A1,-0.0092 (inactive)
5,GGGUUUUAGUAACCUUAGATT against SUCNR1,0 (inactive)
6,CGACCAUUGGAGAUGUUAATT against SCML2,-0.538 (inactive)
7,GGAAUUCGAGGAUUAUGCATT against HIAT1,-0.0612 (inactive)
8,CUCUGUGAAUUUGAAAUCATT against SNED1,0.148 (inactive)
9,GGCAUUACCGUGUAUAACATT against CHST10,0.115 (inactive)
10,GCAGAUAAGUGAACGAGAUTT against SAMHD1,-1.33 (active)
11,GCCUAUAACAUGCAAACUUTT against HOXC5,0.507 (inactive)
12,GGAUUAUAGUGUCACCUAUTT against CPD,-0.198 (inactive)
13,GGAAGGACUGCGAACCUUATT against POLM,-1.55 (active)
14,CGACCUAAUCAUUCACAGUTT against CYP26C1,-0.276 (inactive)
15,CACUGAUUCUGAAGGCGAATT against RPS6KA1,0.194 (inactive)
16,GAGCAAGACUUCUACGUGATT against SERPINA5,-1.01 (active)
17,AACAGUAUCUUUCAGAAUATT against TMPRSS5,1.25 (active)
18,GGGAAGAUAUUUGUCAGCATT against PLXNA2,0.308 (inactive)
19,GAAGGACUCUGCAUAUGAUTT against SLC2A14,-1.09 (active)
20,UCAACCUCAUGGACUUUAATT against SLC5A5,1.01 (active)
21,GACCUGGGCUUAGACAGUUTT against NDUFAB1,-0.282 (inactive)
22,GAUUUUAGCACUACAACAATT against ZNF664,1.08 (active)
23,GCGUGAUCAUCGAUGUGGATT against SLC5A7,0.624 (inactive)

row,Sequence,median seed-adjusted z-score
1,GUGGAACAAUUGUAACAGATT against ETF1,-1.12 (active)
2,AGACAAAGAUUGAUAAACATT against SLC24A3,0.0177 (inactive)
3,CCAUAAAUGCUACGAAUAUTT against EGFR,0.263 (inactive)
4,GACCGGAUAUGGGCUAUAATT against NEK7,0 (inactive)
5,CAAGAAUCUUAAGAUAGAATT against CD4,-0.566 (inactive)
6,GGAUCAGUAAUAUACCACATT against MTFMT,-0.0119 (inactive)
7,GGAUCACUCUAACAUCGGATT against PDE1C,0.157 (inactive)
8,GCGACCCUGUUAUUCUGUATT against TM9SF1,0.14 (inactive)
9,CAGUGAGGUGAAACAAAUATT against DNAJC8,-1.62 (active)
10,GGCUUAACUUUAGUGUUGATT against PRDM2,1.12 (active)
11,GCCUUCCACGCUUUCCUGATT against RGS16,0 (inactive)
12,GCCUCGUUCUGAAGACGAUTT against LIPC,0.244 (inactive)
13,GCCCUCCUGUGCAACCAUATT against SPRR2G,0.358 (inactive)
14,CCCAAUGCCUGUUUAUUCATT against POLR2J3,-5.42 (active)
15,CCCAGAAGAUGACCACUCATT against PDXDC1,0.665 (inactive)
16,GGACAACUAUGGUAAGAAATT against TCF7L1,-0.251 (inactive)
17,ACGUGGAAGUGACCCGGAATT against MTX1,-0.159 (inactive)
18,GCAGUUCCCUUAGAGCUAGTT against MAP4,1.67 (active)
19,UGAGUUCUUUAGGACCGAATT against MFAP3L,1.03 (active)
20,CACCAUUGCAAACCAAAUATT against KCNQ5,0.0191 (inactive)
21,GGACAAGUAGCAAAGCGAATT against SLC7A14,0.132 (inactive)
22,UGACUUUCCUCUCUACGGUTT against SLC10A3,-0.25 (inactive)
23,CUGUUUGGUUUAUUCGAUUTT against ZW10,0.199 (inactive)
